Laboratory results taken from the supplement of paper PMC11732987, “Enantioselective OTUD7B fragment discovery through chemoproteomics screening and high-throughput optimisation” (Communications Chemistry, 2025).

What was measured:
Test in all cases: log2 ratio of Biotin-Ahx-Ub-VS probe labelling (fragment/DMSO); higher = less target engagement (more negative = stronger competition), active = hit call of the paper (q ≤ 0.05, log2 ratio ≤ -1)
Conditions in all cases: compound concentration: 200 uM; treatment time: 3 h
USP42 = target: T1, USP42 (UniProt Q9H9J4)
T1 sequence (whole entry): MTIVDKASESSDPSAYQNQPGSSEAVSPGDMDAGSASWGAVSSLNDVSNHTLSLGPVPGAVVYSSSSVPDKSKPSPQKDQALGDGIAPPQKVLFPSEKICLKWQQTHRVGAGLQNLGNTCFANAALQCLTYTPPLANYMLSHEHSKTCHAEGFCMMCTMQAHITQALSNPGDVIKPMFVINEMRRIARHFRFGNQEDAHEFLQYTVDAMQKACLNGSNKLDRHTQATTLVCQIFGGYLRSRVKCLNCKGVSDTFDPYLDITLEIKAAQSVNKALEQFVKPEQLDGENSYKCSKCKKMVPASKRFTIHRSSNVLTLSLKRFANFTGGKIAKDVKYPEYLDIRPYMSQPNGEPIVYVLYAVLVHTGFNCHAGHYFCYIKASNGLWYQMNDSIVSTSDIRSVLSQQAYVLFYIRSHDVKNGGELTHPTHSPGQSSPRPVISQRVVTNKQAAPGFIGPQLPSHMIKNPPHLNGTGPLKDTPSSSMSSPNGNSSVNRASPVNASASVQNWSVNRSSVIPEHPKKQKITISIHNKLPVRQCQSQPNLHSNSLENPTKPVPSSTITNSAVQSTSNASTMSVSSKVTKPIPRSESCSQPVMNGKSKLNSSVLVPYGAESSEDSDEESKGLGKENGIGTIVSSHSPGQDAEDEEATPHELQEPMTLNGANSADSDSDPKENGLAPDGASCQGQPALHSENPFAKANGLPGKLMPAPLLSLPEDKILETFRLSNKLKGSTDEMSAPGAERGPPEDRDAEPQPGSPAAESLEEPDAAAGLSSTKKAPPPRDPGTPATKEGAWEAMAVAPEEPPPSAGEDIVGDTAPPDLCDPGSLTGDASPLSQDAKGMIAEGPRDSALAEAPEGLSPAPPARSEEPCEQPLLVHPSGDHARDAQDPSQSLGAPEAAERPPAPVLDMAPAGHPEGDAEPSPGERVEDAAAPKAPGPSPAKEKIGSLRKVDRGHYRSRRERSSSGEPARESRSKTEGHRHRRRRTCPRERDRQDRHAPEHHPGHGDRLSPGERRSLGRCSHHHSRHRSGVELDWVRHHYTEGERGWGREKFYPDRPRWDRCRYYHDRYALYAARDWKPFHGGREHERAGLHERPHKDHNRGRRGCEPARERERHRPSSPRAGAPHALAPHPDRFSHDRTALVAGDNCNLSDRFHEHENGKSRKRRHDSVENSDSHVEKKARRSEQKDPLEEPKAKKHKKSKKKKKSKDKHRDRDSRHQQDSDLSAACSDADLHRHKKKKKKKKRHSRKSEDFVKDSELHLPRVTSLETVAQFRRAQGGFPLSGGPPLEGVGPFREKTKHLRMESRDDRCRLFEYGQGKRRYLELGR
How it was run: (§1)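 Labelling with Biotin-Ahx-Ub-VS (0.5 µM final, 1 h) followed a 3 h triplicate treatment of HEK293T lysate (495 µg per sample, Tris/CHAPS/IGEPAL buffer with protease inhibitors) with fragment at 200 µM or vehicle. Labelled DUBs were NeutrAvidin-enriched, digested with LysC and trypsin, and run by diaPASEF LC-MS/MS. The values, average log2 fragment/vehicle ratios by unpaired t-test, come from global-median-normalised Spectronaut label-free quantities. Proteins with ≥2 unique peptides were used.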

USP46 = USP46 (UniProt P62068)
Chain of USP46 (P62068 whole entry): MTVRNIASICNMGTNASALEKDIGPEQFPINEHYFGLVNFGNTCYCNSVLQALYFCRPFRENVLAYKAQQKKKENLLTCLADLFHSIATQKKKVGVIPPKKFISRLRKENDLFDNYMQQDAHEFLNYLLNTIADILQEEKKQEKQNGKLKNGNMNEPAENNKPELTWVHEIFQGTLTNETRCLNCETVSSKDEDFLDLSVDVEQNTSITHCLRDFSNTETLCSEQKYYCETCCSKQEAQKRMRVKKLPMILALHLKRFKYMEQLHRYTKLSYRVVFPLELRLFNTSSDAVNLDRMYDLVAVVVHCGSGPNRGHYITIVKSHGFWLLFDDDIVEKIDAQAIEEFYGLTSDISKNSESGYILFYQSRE
How it was run: as §1

USP47 = target: T2, USP47 (UniProt Q96K76)
T2 sequence (whole entry): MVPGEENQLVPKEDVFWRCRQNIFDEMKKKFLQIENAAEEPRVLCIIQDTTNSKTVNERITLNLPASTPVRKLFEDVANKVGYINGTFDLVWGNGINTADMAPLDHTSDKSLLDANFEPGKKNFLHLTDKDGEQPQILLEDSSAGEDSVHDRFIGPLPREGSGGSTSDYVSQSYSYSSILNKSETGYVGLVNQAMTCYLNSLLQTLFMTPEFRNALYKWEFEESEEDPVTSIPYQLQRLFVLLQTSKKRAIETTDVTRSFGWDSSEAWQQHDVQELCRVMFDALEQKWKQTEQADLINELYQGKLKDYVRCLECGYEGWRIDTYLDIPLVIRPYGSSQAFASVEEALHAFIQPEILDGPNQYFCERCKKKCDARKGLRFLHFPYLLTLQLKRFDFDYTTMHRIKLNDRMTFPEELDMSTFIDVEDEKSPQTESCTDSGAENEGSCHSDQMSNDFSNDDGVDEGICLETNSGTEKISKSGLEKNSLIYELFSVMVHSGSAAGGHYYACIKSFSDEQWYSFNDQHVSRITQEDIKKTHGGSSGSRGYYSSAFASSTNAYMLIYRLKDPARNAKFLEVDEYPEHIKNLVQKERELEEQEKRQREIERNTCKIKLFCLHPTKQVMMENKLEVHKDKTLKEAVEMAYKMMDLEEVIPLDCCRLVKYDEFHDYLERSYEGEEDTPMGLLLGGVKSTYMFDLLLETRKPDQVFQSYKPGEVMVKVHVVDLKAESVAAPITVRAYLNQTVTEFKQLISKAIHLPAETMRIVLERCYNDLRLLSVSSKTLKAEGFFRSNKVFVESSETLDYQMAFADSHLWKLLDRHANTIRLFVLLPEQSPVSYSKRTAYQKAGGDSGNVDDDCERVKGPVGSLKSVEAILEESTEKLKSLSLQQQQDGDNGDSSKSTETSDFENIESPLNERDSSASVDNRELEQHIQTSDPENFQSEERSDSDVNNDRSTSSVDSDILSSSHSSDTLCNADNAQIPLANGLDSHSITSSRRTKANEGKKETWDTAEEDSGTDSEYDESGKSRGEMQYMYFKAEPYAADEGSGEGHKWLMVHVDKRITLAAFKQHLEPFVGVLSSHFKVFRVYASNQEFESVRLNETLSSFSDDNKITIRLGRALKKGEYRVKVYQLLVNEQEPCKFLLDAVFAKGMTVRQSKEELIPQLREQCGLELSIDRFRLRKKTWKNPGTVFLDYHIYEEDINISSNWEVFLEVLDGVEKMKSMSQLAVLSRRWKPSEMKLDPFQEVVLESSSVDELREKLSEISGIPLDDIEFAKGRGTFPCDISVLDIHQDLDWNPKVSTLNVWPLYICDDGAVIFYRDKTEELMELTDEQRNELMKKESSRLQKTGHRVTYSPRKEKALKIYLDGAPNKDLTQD
How it was run: as §1

USP48 = target: T3, USP48 (UniProt Q86UV5)
T3 sequence (whole entry): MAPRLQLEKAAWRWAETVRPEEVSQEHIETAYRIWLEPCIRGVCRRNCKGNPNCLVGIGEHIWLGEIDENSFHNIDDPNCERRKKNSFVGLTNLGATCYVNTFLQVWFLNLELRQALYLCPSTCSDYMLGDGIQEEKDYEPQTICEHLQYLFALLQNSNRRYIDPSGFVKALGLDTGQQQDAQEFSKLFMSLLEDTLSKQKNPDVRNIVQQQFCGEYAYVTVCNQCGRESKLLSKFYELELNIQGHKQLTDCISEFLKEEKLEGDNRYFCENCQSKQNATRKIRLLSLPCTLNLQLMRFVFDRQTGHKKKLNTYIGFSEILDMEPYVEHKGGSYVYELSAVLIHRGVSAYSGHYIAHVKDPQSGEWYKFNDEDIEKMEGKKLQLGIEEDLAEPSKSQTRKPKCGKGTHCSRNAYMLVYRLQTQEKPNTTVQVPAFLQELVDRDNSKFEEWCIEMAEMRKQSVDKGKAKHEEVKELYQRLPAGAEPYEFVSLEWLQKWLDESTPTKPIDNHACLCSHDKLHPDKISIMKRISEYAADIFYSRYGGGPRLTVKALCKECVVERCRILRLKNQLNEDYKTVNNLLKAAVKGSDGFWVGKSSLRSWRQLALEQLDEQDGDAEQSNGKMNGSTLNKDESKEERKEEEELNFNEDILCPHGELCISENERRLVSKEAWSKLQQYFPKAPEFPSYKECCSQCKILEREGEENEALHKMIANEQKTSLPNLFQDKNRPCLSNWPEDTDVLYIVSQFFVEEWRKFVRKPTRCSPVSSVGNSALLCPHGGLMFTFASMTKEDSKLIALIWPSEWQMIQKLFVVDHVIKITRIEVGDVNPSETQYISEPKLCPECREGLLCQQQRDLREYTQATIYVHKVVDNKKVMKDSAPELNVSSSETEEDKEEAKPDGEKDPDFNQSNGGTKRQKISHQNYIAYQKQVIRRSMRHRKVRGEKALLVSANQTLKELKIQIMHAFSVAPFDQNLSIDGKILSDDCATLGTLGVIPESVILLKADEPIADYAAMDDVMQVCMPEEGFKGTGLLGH
How it was run: as §1

USP5 = target: T4, USP5 (UniProt P45974)
T4 sequence (whole entry): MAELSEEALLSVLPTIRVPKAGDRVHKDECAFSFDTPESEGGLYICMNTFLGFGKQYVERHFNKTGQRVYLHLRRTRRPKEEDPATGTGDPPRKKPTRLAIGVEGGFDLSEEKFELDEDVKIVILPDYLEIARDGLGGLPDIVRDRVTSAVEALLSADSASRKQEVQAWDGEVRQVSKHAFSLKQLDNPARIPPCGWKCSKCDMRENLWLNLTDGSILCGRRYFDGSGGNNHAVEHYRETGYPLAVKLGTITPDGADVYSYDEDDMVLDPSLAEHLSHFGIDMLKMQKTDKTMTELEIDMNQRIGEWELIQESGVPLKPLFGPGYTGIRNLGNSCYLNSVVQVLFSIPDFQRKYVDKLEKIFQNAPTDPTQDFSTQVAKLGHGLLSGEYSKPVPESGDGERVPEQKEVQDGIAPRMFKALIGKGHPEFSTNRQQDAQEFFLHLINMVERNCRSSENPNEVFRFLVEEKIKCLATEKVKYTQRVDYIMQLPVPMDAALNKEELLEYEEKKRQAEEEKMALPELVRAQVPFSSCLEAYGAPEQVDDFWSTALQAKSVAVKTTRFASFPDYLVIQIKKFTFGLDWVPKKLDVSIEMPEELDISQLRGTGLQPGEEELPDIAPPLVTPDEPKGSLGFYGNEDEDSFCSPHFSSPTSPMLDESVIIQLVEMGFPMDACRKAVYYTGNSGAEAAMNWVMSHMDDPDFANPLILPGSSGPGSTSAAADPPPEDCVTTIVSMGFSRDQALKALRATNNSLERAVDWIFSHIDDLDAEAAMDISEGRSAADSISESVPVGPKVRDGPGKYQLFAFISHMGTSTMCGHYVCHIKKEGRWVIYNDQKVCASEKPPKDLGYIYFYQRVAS
How it was run: as §1

USP54 = USP54 (UniProt Q70EL1)
Chain of USP54 (Q70EL1 whole entry): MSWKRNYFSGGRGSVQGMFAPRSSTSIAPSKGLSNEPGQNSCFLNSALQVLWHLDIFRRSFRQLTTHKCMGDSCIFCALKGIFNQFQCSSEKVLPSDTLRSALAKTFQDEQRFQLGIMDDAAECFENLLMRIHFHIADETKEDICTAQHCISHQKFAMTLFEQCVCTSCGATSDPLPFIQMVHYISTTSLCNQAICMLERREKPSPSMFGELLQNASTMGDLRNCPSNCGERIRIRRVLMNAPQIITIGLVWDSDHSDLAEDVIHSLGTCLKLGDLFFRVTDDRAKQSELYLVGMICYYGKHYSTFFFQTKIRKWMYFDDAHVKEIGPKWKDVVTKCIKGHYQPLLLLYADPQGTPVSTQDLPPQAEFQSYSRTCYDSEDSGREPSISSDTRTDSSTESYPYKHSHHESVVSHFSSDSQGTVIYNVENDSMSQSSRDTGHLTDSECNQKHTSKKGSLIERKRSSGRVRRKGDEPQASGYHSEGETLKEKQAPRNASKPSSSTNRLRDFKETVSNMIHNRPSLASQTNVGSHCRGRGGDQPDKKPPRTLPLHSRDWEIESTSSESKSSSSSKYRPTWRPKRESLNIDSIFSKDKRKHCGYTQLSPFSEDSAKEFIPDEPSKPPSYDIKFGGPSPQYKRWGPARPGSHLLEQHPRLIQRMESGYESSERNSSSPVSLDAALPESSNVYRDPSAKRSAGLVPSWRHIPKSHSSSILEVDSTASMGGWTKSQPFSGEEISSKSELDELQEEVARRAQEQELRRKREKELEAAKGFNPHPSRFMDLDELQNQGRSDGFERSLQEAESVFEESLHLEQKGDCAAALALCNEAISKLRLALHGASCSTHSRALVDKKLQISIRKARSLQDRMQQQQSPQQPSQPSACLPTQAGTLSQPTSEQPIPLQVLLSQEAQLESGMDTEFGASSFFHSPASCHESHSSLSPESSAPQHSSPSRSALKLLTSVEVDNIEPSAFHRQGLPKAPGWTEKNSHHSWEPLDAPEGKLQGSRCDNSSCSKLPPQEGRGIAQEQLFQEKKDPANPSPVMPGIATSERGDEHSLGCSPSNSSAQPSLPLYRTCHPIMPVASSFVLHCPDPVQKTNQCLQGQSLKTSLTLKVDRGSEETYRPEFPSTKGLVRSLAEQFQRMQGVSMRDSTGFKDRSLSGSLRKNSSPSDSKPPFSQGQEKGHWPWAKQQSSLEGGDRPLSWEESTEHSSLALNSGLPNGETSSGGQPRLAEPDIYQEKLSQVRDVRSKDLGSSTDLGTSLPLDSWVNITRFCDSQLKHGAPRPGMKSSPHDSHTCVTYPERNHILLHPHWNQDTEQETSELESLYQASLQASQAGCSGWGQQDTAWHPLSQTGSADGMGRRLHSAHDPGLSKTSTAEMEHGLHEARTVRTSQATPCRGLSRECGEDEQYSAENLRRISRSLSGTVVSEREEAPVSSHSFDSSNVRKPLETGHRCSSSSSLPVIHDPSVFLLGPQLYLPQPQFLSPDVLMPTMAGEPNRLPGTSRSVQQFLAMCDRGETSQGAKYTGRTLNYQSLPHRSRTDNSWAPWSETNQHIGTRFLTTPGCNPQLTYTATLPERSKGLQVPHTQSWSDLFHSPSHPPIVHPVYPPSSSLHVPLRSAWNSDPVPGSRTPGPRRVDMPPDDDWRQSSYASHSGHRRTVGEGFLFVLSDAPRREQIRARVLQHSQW
How it was run: as §1

USP7 = USP7 (UniProt Q93009)
Chain of USP7 (Q93009 whole entry, looked up): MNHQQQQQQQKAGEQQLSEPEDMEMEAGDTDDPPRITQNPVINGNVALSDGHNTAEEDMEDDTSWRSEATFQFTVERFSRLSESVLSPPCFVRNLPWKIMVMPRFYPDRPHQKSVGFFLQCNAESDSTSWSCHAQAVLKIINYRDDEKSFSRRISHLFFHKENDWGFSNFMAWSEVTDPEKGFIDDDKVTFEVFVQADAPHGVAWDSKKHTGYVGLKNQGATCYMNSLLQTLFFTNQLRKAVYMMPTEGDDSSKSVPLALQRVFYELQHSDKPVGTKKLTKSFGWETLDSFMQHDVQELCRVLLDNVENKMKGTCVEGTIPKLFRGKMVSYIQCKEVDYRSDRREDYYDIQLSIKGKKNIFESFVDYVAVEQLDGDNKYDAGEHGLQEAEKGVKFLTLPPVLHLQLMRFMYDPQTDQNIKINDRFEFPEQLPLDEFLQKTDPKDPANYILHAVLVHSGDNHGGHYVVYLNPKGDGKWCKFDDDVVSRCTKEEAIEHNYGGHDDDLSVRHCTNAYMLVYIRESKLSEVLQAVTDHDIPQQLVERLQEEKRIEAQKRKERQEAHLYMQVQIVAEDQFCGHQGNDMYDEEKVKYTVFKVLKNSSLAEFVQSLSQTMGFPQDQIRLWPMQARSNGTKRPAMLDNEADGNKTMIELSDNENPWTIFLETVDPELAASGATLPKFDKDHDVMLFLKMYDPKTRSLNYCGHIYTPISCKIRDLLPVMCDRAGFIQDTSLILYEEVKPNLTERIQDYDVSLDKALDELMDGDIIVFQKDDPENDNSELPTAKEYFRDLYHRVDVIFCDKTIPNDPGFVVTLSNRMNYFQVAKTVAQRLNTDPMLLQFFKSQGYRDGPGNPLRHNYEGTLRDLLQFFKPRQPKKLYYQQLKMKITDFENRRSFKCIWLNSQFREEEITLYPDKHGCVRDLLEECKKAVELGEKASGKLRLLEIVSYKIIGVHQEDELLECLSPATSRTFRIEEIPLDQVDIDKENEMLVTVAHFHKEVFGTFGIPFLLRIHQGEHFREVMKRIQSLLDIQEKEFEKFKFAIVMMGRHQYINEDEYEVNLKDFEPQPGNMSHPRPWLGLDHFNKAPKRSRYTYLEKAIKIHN
How it was run: as §1

USP8 = target: T5, USP8 (UniProt P40818)
T5 sequence (whole entry): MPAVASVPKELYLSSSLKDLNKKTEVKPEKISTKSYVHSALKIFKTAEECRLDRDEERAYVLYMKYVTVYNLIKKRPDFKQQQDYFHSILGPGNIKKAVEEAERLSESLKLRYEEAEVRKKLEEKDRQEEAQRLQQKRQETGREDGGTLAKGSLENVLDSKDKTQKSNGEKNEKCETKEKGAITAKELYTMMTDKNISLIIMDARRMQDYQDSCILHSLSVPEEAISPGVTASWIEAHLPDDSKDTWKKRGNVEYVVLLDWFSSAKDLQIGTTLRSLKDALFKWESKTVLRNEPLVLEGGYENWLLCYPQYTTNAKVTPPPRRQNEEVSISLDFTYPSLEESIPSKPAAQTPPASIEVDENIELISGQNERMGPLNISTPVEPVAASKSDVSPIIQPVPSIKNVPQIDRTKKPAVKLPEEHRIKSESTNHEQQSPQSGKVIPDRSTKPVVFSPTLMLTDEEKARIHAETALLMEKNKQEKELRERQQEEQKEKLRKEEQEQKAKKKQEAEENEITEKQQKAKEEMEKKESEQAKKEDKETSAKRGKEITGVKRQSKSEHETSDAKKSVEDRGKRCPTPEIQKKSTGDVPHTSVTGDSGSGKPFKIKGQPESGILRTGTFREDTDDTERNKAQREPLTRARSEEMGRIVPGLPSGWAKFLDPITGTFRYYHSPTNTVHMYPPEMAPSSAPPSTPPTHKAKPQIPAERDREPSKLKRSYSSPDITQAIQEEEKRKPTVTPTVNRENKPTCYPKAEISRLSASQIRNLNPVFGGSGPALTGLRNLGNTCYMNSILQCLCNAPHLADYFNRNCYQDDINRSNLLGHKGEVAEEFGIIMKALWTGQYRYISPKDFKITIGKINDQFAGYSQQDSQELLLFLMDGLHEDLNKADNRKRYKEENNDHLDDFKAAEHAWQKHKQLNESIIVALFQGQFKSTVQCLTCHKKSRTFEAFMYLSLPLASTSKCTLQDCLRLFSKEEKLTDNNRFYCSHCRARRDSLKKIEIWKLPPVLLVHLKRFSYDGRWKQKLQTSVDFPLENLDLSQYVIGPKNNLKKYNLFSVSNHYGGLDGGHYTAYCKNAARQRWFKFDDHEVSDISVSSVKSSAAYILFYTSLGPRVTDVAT
How it was run: as §1

USP9X = USP9X (UniProt Q93008)
How it was run: as §1

UniProt O00487 = target: UniProt O00487
Chain of UniProt O00487 (O00487 whole entry): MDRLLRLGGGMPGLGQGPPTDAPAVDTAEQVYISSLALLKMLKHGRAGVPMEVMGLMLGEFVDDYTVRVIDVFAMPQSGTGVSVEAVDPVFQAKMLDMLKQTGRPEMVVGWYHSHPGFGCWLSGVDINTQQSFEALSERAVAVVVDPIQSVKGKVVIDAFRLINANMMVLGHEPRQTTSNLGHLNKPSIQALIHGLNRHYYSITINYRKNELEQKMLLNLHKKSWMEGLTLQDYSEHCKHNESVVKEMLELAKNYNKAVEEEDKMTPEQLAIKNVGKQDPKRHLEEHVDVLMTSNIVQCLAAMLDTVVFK
How it was run: as §1

Measured: log2 ratio of Biotin-Ahx-Ub-VS probe labelling

O=C(CCl)NC1CCCCNC1=O (stereo not given)
inactive: USP42 0.0716 | USP46 -0.113 | USP47 -0.161 | USP48 -0.154 | USP5 -0.327 | USP54 0.114 | USP7 -0.264 | USP8 -0.134 | USP9X -0.297 | UniProt O00487 -0.13
